# Assay results published in PubChem BioAssay (Tox21).
# Several values for one entry are separate records, joined by “and”; a condition that tells them apart may be missing. Equal values may be shown once. A number with no mark means an inactive call. Records with an inconclusive call do not appear. Where a call stands in place of a potency, no number is given. Activity calls are given as the source filed them. Unless noted, calls come from the whole dose curve.
# Legend:
# [1] = Nuclear factor erythroid 2-related factor 2/antioxidant responsive element (Nrf2/ARE) small molecule agonists: luciferase reporter gene qHTS assay in human keratinocytes (AID 1919969); note: nearly all actives have a fitted effect of over 35% in size; note: potency is the fitted concentration of half-maximal effect
# [2] = G protein-coupled receptor (GPCR) small molecule agonists, calcium flux assay: HEK293 wild type cell line counter screen (AID 1920065)
# Procedure, shortened: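 In this agonist-mode screen, ATP is the positive control and DMSO the vehicle. Cells grow 18 h before a 1 h dye incubation at 37 C; signal is taken at Ex/Em 480/540 over 3 min.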
# [3] = p53 small molecule agonists, cell-based qHTS assay with human liver microsomes (AID 1963577);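 note: p53 response element beta-lactamase reporter cells with liver microsomes plus NADPH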
# Procedure, shortened: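 In this qHTS, p53 response-element beta-lactamase cells receive test compound together with a microsome/NADPH activating system (0.5 mg/mL final each) and are incubated 16 h at 37 C before LiveBLAzer fluorescence detection.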
# [4] = p53 small molecule agonists, cell-based qHTS assay with rat liver microsomes (AID 1963578)
# Procedure, shortened: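 Agonist mode in p53RE-bla reporter cells, with compounds co-incubated 16 h at 37 C alongside 0.5 mg/mL rat liver microsomes and 0.5 mg/mL NADPH (final), followed by a 2 h LiveBLAzer detection step.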
# [5] = p53 small molecule agonists, cell-based qHTS assay with human liver microsomes: qHTS cell viability counter screen (AID 1963579); note: nearly all actives have a fitted effect of over 45% in size; note: potency is the fitted concentration of half-maximal effect
# Procedure, shortened: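 Metabolically activated exposure: compounds, human liver microsomes and NADPH (0.5 mg/mL final apiece) were added to p53RE-bla cells seeded 5 h earlier, left 16 h at 37 C, and then assessed for viability by CellTiter-Glo luminescence.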
# [6] = p53 small molecule agonists, cell-based qHTS assay with rat liver microsomes: qHTS cell viability counter screen (AID 1963580); note: nearly all actives have a fitted effect of over 45% in size; note: potency is the fitted concentration of half-maximal effect
# Procedure, shortened: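 HCT-116 p53RE-bla, 4,000 cells/well, 5 h pre-incubation; cpd + rat liver microsomes 0.5 mg/mL + NADPH 0.5 mg/mL (final); 16 h, 37 C; CellTiter-Glo, 30 min RT; luminescence.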
# [7] = target: 5-hydroxytryptamine receptor 2A (Homo sapiens) (UniProt P28223); assay: 5-hydroxytryptamine receptor 2A (HTR2A) small molecule antagonists, cell-based qHTS assay (AID 1963586); note: nearly all actives have a fitted effect of over 45% in size; note: potency is the fitted concentration of half-maximal effect
# 5-hydroxytryptamine receptor 2A (Homo sapiens), sequence (P28223 whole entry, looked up): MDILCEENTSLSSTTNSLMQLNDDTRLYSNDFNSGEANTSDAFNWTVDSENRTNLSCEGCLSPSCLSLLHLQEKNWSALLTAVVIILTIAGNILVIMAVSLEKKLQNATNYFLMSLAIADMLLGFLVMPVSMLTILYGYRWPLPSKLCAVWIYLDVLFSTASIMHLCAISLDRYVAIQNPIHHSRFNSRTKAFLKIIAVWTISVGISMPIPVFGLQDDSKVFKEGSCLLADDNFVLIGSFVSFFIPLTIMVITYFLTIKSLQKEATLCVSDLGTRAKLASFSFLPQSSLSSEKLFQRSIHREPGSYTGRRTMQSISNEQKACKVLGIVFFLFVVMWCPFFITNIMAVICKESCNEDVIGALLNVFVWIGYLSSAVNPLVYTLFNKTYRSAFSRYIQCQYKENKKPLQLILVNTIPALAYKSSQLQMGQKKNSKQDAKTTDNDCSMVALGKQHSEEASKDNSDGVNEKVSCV
# Procedure, shortened: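 Antagonist-mode intracellular calcium assay: DOI (4 nM) added after 5 min compound pre-incubation at room temperature to dye-loaded HTR2A-CHO cells. Fluorescence followed for 3 min, sampled every second.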
# [8] = target: 5-hydroxytryptamine receptor 2A (Homo sapiens) (UniProt P28223); assay: 5-hydroxytryptamine receptor 2A (HTR2A) small molecule agonists, cell-based qHTS assay (AID 1963587); note: nearly all actives have a fitted effect of over 30% in size; note: potency is the fitted concentration of half-maximal effect
# Procedure, shortened: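 Kinetic calcium-flux fluorescence (2 min, 1 sec intervals) after compound addition in agonist mode. HTR2A-CHO cells were cultured 18 h, then dye-loaded 1 h at 37 C.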
# [9] = target: Muscarinic acetylcholine receptor M1 (Homo sapiens) (UniProt P11229); assay: Cholinergic receptor muscarinic 1 (CHRM1) small molecule antagonists, cell-based qHTS assay (AID 1963588); note: nearly all actives have a fitted effect of over 40% in size; note: potency is the fitted concentration of half-maximal effect
# Muscarinic acetylcholine receptor M1 (Homo sapiens), sequence (P11229 whole entry, looked up): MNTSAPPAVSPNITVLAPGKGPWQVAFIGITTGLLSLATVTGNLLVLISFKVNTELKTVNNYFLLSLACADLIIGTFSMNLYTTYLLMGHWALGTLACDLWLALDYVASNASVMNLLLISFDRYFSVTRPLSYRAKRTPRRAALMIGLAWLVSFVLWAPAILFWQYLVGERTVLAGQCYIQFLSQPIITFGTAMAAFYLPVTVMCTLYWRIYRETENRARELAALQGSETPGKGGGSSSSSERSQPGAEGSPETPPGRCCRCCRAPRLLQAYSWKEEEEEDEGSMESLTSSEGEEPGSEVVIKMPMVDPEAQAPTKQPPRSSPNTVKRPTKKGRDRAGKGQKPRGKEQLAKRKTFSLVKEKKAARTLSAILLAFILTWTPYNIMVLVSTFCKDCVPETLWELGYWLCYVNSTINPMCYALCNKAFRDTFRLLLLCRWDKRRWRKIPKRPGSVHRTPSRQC
# Procedure, shortened: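 CHRM1-CHO calcium-flux assay, antagonist mode. Cells were seeded 18 h, dye-loaded 1 h at 37 C and given compound for 5 min at RT, then acetylcholine was added at 50nM. FDSS fluorescence was read 3 min; 15 concentrations, three runs.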
# [10] = target: Muscarinic acetylcholine receptor M1 (Homo sapiens) (UniProt P11229); assay: Cholinergic receptor muscarinic 1 (CHRM1) small molecule agonists, cell-based qHTS assay (AID 1963589); note: nearly all actives have a fitted effect of over 35% in size
# Procedure, shortened: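 Stable CHRM1-CHO cells (human receptor) were incubated 18 h, dye-loaded for 1 h at 37 C and exposed to test compounds for agonist activity, with calcium-dependent fluorescence followed kinetically.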
# [11] = cAMP Responsive Elements (CRE) small molecule agonists, cell-based qHTS assay (AID 1963590)
# Procedure, shortened: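 FRET-based beta-lactamase readout (LiveBLAzer B/G, 2 h RT) quantified CRE activation in HEK 293T CRE-bla cells after 3 h treatment with DMSO-dissolved compounds.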
# [12] = cAMP Responsive Elements (CRE) small molecule antagonists, cell-based qHTS assay (AID 1963591; active = well fitted inhibition curve with a large enough effect in the signal ratio in the repeat runs, not every such curve was filed as active; the % refers to the signal ratio)
# Procedure, shortened: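 qHTS in CRE-bla HEK 293T cells: compound in DMSO, then 0.25 uM NKH477 (final), 3 h at 37 °C/5% CO2; beta-lactamase FRET read-out after 2 h substrate incubation.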
# [13] = target: Beta-2 adrenergic receptor (Homo sapiens) (UniProt P07550); assay: Adrenergic beta2 receptor (ADRB2) small molecule antagonists, cell-based qHTS assay (AID 1963592); note: series mostly up to about 92 µM; nearly all actives have a fitted effect of over 50% in size
# Beta-2 adrenergic receptor (Homo sapiens), sequence (P07550 whole entry, looked up): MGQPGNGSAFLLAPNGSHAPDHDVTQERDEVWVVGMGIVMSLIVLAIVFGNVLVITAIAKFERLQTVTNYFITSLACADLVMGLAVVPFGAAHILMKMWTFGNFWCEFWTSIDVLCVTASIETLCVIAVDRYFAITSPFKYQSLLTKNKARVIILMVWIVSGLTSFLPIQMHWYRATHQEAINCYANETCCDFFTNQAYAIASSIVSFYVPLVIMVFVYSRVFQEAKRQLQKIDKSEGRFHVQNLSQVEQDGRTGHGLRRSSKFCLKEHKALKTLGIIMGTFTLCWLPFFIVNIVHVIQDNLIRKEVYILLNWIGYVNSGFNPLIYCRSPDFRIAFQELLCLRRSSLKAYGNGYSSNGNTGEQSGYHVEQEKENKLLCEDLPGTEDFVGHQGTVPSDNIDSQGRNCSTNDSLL
# Procedure, shortened: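 Cells (CHO, stable ADRB2 overexpression) incubated 18-20hr at 37C; compounds added from DMSO; agonist mix (1nM isoproterenol, 100uM IBMX, 25uM Ro-20-1724) added; 0.5hr RT; d2-cAMP and anti-cAMP-cryptate added; 1hr RT; 665/615 nm read.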
# [14] = target: D(2) dopamine receptor (Homo sapiens) (UniProt P14416); assay: Dopamine D2 receptor (DRD2) small molecule agonists, cell-based qHTS assay (AID 1963594); note: nearly all actives have a fitted effect of over 35% in size
# D(2) dopamine receptor (Homo sapiens), sequence (P14416 whole entry, looked up): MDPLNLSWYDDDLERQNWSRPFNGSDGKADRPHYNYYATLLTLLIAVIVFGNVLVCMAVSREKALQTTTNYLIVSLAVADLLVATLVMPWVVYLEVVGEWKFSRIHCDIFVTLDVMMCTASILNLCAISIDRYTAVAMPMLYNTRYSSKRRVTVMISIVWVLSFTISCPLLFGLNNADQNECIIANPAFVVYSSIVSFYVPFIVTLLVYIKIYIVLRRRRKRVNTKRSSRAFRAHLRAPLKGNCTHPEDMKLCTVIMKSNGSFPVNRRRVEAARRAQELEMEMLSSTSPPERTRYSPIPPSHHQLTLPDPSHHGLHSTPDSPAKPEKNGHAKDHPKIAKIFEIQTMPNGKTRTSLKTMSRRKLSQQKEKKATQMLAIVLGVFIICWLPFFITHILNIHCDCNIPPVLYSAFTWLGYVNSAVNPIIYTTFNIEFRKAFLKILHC
# Procedure, shortened: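 cAMP accumulation in DRD2-HEK293 cells measured by HTRF after 1 h detection; compounds added 10 min before NKH477 (200nM […]) forskolin-analogue stimulation, 30 min at room temperature, with Ro20-1724 present at 0.1 mM final.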
# [15] = target: KiSS-1 receptor (Homo sapiens) (UniProt Q969F8); assay: Human kisspeptin (KISS1R) small molecule agonists, calcium flux assay in KISS1R-HEK293 cells (AID 1920064; active = well fitted activation curve with a large enough effect in the repeat runs)
# KiSS-1 receptor (Homo sapiens), sequence (Q969F8 whole entry, looked up): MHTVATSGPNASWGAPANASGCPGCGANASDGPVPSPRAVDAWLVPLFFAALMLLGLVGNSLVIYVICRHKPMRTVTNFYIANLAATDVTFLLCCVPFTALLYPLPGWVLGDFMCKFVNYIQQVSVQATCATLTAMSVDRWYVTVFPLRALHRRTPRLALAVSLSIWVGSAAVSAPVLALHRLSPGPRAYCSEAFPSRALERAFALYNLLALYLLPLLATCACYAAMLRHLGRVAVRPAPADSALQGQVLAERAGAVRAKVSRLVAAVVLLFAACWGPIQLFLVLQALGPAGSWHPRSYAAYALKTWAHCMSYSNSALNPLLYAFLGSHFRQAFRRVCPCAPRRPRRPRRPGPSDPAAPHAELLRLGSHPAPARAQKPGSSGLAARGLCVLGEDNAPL
# Procedure, shortened: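 Intracellular calcium mobilization in KISS1R-HEK293 cells was recorded by fluorescence (Ex/Em 480/540) for 3 min following compound addition to cells pre-loaded 1 h with calcium dye.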
# [16] = target: Beta-2 adrenergic receptor (Homo sapiens) (UniProt P07550); assay: Adrenergic beta2 receptor (ADRB2) small molecule agonists, cell-based qHTS assay (AID 1963593);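 note: CHO cells stably overexpressing human ADRB2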
# Procedure, shortened: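 CHO cells stably over-expressing ADRB2 were plated overnight at 37C, then dosed with compounds plus a stimulation mix containing 100uM IBMX and 25uM Ro-20-1724 for 0.5hr at room temperature. cAMP was measured by HTRF competition, 1hr.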
# [17] = target: D(2) dopamine receptor (Homo sapiens) (UniProt P14416); assay: Dopamine D2 receptor (DRD2) small molecule antagonists, cell-based qHTS assay (AID 1963595; active = well fitted inhibition curve with a large enough effect in the signal ratio in the repeat runs, with a control signal flat; the % refers to the signal ratio; note: potency is the fitted concentration of half-maximal effect)
# Procedure, shortened: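 HEK293 cells stably expressing DRD2 were preincubated with 0.1 mM Ro20-1724, then with compound for 10 min at room temperature. Cells were stimulated with 200 nM NKH477 plus 12 nM quinpirole for 30 min, and cAMP was read by HTRF.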
# [18] = p53 small molecule agonists, cell-based qHTS assay: qHTS cell viability counter screen (AID 1963581); note: nearly all actives have a fitted effect of over 45% in size
# Procedure, shortened: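 Compounds are pinned onto HCT-116 p53RE-bla cells and left 16 h at 37 C. Following the reporter FRET read, ATP is quantified by CellTiter-Glo luminescence after 30 min at room temperature.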
# [19] = target: Gonadotropin-releasing hormone receptor (Homo sapiens) (UniProt P30968); assay: Human gonadotropin-releasing hormone receptor (GnRHR) small molecule agonists, calcium flux assay in GnRHR-HEK293 cells (AID 1920063); note: nearly all actives have a fitted effect of over 35% in size
# Gonadotropin-releasing hormone receptor (Homo sapiens), sequence (P30968 whole entry, looked up): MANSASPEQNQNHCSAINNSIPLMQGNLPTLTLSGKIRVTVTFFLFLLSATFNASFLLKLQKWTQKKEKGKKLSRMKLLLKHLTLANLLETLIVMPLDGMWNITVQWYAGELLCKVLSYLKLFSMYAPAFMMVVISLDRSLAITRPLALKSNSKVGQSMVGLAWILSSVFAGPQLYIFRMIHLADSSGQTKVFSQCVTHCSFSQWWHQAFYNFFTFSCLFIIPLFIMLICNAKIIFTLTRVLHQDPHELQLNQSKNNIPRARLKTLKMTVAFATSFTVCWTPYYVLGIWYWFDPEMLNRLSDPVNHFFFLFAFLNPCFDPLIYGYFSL
# Procedure, shortened: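 Tox21-format agonist screen using human GnRHR-expressing HEK293 cells and a fluorescent calcium dye; kinetic 3-min fluorescence reading after compound addition, 15-point concentration series run in triplicate.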
# [20] = p53 small molecule agonists, cell-based qHTS assay (AID 1963582; active = well fitted activation curve with a large enough effect in the signal ratio in the repeat runs, not every such curve was filed as active; the % refers to the signal ratio)
# Procedure, shortened: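 Agonist activity was scored from beta-lactamase FRET fluorescence in p53RE-bla cells treated 16 h at 37 C with compounds in DMSO, substrate incubation being 2 h at room temperature.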
smiles,measurement,setting,value
Nc1ccc([N+](=O)[O-])c(N)c1,Potency,[1],inactive
same,Potency,[2],inactive
same,Potency,[3],inactive
same,Potency,[4],inactive
same,Potency,[5],inactive
same,Potency,[6],inactive
same,Potency,[7],inactive
same,Potency,[8],inactive
same,Potency,[9],inactive
same,Potency,[10],inactive
same,Potency,[11],inactive
same,Potency,[12],inactive
same,Potency,[13],inactive
same,Potency,[14],inactive
CCCCCCCCn1sc(Cl)c(Cl)c1=O,Potency,[1],4.86 µM (active)
same,Potency,[15],inactive
same,Potency,[3],inactive
same,Potency,[4],inactive
same,Potency,[5],36.3 µM (active)
same,Potency,[6],36.3 µM (active)
same,Potency,[8],43.6 µM (active)
same,Potency,[9],inactive
same,Potency,[10],inactive
same,Potency,[13],inactive
same,Potency,[16],inactive
same,Potency,[14],inactive
same,Potency,[17],27.3 µM (active)
O[C@@H](c1cc(C(F)(F)F)nc2c(C(F)(F)F)cccc12)[C@H]1CCCCN1,Potency,[1],inactive
same,Potency,[2],inactive
same,Potency,[3],inactive
same,Potency,[4],inactive
same,Potency,[5],inactive
same,Potency,[6],inactive
same,Potency,[7],3.65 µM (active)
same,Potency,[8],10.7 µM (active)
same,Potency,[14],inactive
same,Potency,[17],inactive
CCN(CC)CCCC(C)Nc1ccnc2cc(Cl)ccc12 (stereo unspecified),"activity, positive = activation",[1],-10.3% [at 8.39 µM] and 0.993% [at 19 µM]
same,activation,[15],-0.539% [at 6.97 µM] and -0.536% [at 15.8 µM]
same,activation,[2],0.411% [at 5.23 µM] and -0.526% [at 11.8 µM]
same,"activity change, negative = cytotoxicity",[5],1.38% [at 5.99 µM] and -6.37% [at 13.5 µM]
same,"activity change, negative = cytotoxicity",[6],0.0381% [at 5.99 µM] and -13.2% [at 13.5 µM]
same,"activity change, negative = cytotoxicity",[18],-9.2% [at 5.99 µM] and -2.12% [at 13.5 µM]
same,"activity, negative = inhibition",[7],2.23% [at 5.62 µM] and 1.08% [at 12.7 µM]
same,activation,[8],-0.411% [at 7.02 µM] and 1.58% [at 15.9 µM]
same,Potency,[9],2.52 µM (active)
same,activation,[10],-0.78% [at 6.97 µM] and -0.406% [at 15.8 µM]
same,"activity change, negative = inhibition",[13],0.663% [at 8.39 µM] and -0.0752% [at 19 µM]
same,activation,[16],0.827% [at 19 µM]
same,activation,[14],-2.86% [at 8.39 µM]
same,"activity change, negative = inhibition",[17],-2.41% [at 8.38 µM] and 1.11% [at 18.9 µM]
Nc1ncn([C@H]2C[C@H](O)[C@@H](CO)O2)c(=O)n1,Potency,[1],inactive
same,Potency,[15],inactive
same,Potency,[2],inactive
same,Potency,[5],inactive
same,Potency,[6],inactive
same,Potency,[18],inactive
same,Potency,[7],inactive
same,Potency,[8],inactive
same,Potency,[9],inactive
same,Potency,[10],inactive
same,Potency,[11],inactive
same,Potency,[12],inactive
same,Potency,[13],inactive
same,Potency,[16],inactive
same,Potency,[14],inactive
CCCCNCCCC,Potency,[19],inactive
same,Potency,[15],inactive
same,Potency,[2],inactive
same,Potency,[3],inactive
same,Potency,[5],inactive
same,Potency,[6],inactive
same,Potency,[18],inactive
same,Potency,[20],inactive
same,Potency,[7],inactive
same,Potency,[8],inactive
same,Potency,[10],inactive
same,Potency,[11],inactive
same,Potency,[12],inactive
same,Potency,[13],inactive
same,Potency,[16],inactive
same,Potency,[14],inactive
same,Potency,[17],inactive
CC1(CO)CN(c2ccccc2)NC1=O (stereo unspecified),Potency,[19],inactive
same,Potency,[15],inactive
same,Potency,[2],inactive
same,Potency,[3],inactive
same,Potency,[4],inactive
same,Potency,[5],inactive
same,Potency,[18],inactive
same,Potency,[20],inactive
same,Potency,[7],inactive
same,Potency,[8],inactive
same,Potency,[9],inactive
same,Potency,[10],inactive
same,Potency,[11],inactive
same,Potency,[12],inactive
same,Potency,[13],inactive
same,Potency,[16],inactive
same,Potency,[14],inactive
same,Potency,[17],inactive
